Columns and labels:
Conditions in all cases: concentration: 1 μM, replicates: in singlicate; n = 1
AAK1 = system: AAK1
ABL1-nonphosphorylated = system: ABL1-nonphosphorylated
ABL1-phosphorylated = system: ABL1-phosphorylated
ABL2 = system: ABL2
ACVR1B = system: ACVR1B
ACVR1 = system: ACVR1
ACVR2A = system: ACVR2A
ACVR2B = system: ACVR2B
ACVRL1 = system: ACVRL1
ADCK3 = system: T1, ADCK3
T1 construct: gene CABC1
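Further: KINOMEscan kinase panel screen.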

| Compound | %Inh (AAK1) [%] | %Inh (ABL1-nonphosphorylated) [%] | %Inh (ABL1-phosphorylated) [%] | %Inh (ABL2) [%] | %Inh (ACVR1B) [%] | %Inh (ACVR1) [%] | %Inh (ACVR2A) [%] | %Inh (ACVR2B) [%] | %Inh (ACVRL1) [%] | %Inh (ADCK3) [%] |
| --- | --- | --- | --- | --- | --- | --- | --- | --- | --- | --- |
| Cc1ccc(NC(=O)c2cccc(N3CCCCC3)c2)cc1-c1ccc(C(=O)NCC2CC2)cc1 [GSK1917008] | 0 | 0 | 0 | 25 | 0 | 14 | 6 | 10 | 2 | 27 |
| CC(=O)Nc1cn2nc(Oc3cccc(NC(=O)c4cccc(C(F)(F)F)c4)c3)ccc2n1 | 0 | 100 | 99.9 | 99.3 | 0 | 0 | 0 | 31 | 0 | 0 |
| CC(C)NCC(Cc1ccccc1)NC(=O)c1cc(Br)c(-c2ccnc3[nH]ccc23)s1.Cl.Cl (stereo not drawn) [GSK1383281] | 25 | 0 | 14 | 5 | 0 | 0 | 0 | 0 | 0 | 14 |
| COc1cccc2c(-c3ccncc3)c(-c3ccc(F)cc3)nn12 [GW468513] | 10 | 0 | 0 | 5 | 76 | 31 | 0 | 3 | 3 | 43 |
| COc1cc(Nc2nccc(N3CCC(NS(=O)(=O)c4ccc(NC(C)=O)cc4)CC3)n2)cc(OC)c1OC [GSK1379825] | 68 | 0 | 2 | 38 | 34 | 66 | 47 | 59 | 0 | 80 |
| COC(=O)Nc1nc2ccc(Oc3ccc(CC(=O)Nc4cc(C(F)(F)F)ccc4F)cc3)cc2[nH]1 [GW680903] | 4 | 35 | 0 | 34 | 0 | 9 | 0 | 0 | 0 | 19 |
| O=C(Nc1c(F)cccc1F)c1cc(C(=O)c2ccccc2F)c[nH]1 [GSK1326180] | 0 | 0 | 0 | 0 | 20 | 0 | 0 | 0 | 9 | 11 |
| CCn1c(-c2nonc2N)nc2c(-c3ccccc3)ncc(OCCCN)c21.O=C(O)C(F)(F)F.O=C(O)C(F)(F)F [GSK260205] | 14 | 0 | 9 | 16 | 61 | 38 | 0 | 0 | 0 | 46 |
| Cn1cc(-c2ccc3c(c2)CCN3C(=O)Cc2cc(F)cc(C(F)(F)F)c2)c2c(N)ncnc21 [GSK2635225] | 10 | 78 | 15 | 40 | 0 | 0 | 0 | 12 | 0 | 17 |
